The panel holds about 83,000 compounds, 20% with a hit somewhere; the sample as a whole holds those more often.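 How to read the values: 0–100, growth inhibition (40 = 60% inhibited); 0, no net growth; -100 to 0, cell death (-40 = 40% of starting cells died; -100 = all dead).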 Activity calls are given as the source filed them. The calls were made as follows: active = growth percent below 10; inactive = the rest.
Legend:
Assay in all cases: NCI-60 one-dose screen, 48 h (100 = growth as untreated, 0 = no growth, -100 = all killed)
Conditions in all cases: 10 µM unless noted
SR leukemia = tested on: SR leukemia
RPMI-8226 leukemia = tested on: RPMI-8226 leukemia
OVCAR-8 ovarian = tested on: OVCAR-8 ovarian
OVCAR-5 ovarian = tested on: OVCAR-5 ovarian
OVCAR-4 ovarian = tested on: OVCAR-4 ovarian
SK-OV-3 ovarian = tested on: SK-OV-3 ovarian
IGROV1 ovarian = tested on: IGROV1 ovarian
OVCAR-3 ovarian = tested on: OVCAR-3 ovarian
HS 578T breast = tested on: HS 578T breast
NCI/ADR-RES ovarian = tested on: NCI/ADR-RES ovarian

Measured: growth

O=C(CN1C(=O)NC2NC(=O)NC21)N/N=C/c1ccccc1[N+](=O)[O-] (stereo not given)
inactive: SR leukemia 110% | RPMI-8226 leukemia 109% | OVCAR-8 ovarian 104% | OVCAR-5 ovarian 108% | OVCAR-4 ovarian 99.6% | SK-OV-3 ovarian 104% | IGROV1 ovarian 107% | OVCAR-3 ovarian 123% | HS 578T breast 107% | NCI/ADR-RES ovarian 105%

Clc1cc(Cl)c(Cl)c(-c2nnc(SCc3ccncc3Br)o2)c1
inactive: RPMI-8226 leukemia 72.9% | OVCAR-8 ovarian 120% | OVCAR-5 ovarian 80.1% | OVCAR-4 ovarian 90.6% | SK-OV-3 ovarian 101% | IGROV1 ovarian 72.9% | OVCAR-3 ovarian 89% | HS 578T breast 90.4% | NCI/ADR-RES ovarian 89.6%
active: SR leukemia -26.8%

O=C(CN1C(=O)S/C(=C\C(Cl)=C\c2ccccc2)C1=O)NCCc1ccc(O)cc1
active: SR leukemia 1.71% | RPMI-8226 leukemia 0.0656% | IGROV1 ovarian -12.9% | OVCAR-3 ovarian -14.4%
inactive: OVCAR-8 ovarian 14% | OVCAR-5 ovarian 77.7% | OVCAR-4 ovarian 56.4% | SK-OV-3 ovarian 90.1% | HS 578T breast 36.3% | NCI/ADR-RES ovarian 19.6%

O=CN1N=C(c2cccc(Nc3ccnc4cc(Cl)ccc34)c2)CC1c1ccccc1 (stereo not given)
inactive: RPMI-8226 leukemia 27.7% | OVCAR-8 ovarian 38% | OVCAR-5 ovarian 36.3% | OVCAR-4 ovarian 41.2% | IGROV1 ovarian 28.9%
active: SR leukemia 9.69% | SK-OV-3 ovarian 8.25% | OVCAR-3 ovarian -12.9% | HS 578T breast 1.24% | NCI/ADR-RES ovarian 3.37%

O=C1/C(=C/c2ccccc2Br)COc2ccc(O)cc21
inactive: SR leukemia 10.3% | OVCAR-8 ovarian 55.5% | OVCAR-5 ovarian 91.9% | OVCAR-4 ovarian 77.8% | SK-OV-3 ovarian 128% | IGROV1 ovarian 78.6% | OVCAR-3 ovarian 54.5% | HS 578T breast 70.5% | NCI/ADR-RES ovarian 46.9%
active: RPMI-8226 leukemia 1.71%

Ic1ccc(OCCCCn2ccnc2)cc1
inactive: SR leukemia 45.1% | RPMI-8226 leukemia 73.5% | OVCAR-8 ovarian 95.5% | OVCAR-5 ovarian 64.4% | OVCAR-4 ovarian 44.7% | SK-OV-3 ovarian 80.9% | IGROV1 ovarian 71.9% | OVCAR-3 ovarian 39.2% | HS 578T breast 90.2% | NCI/ADR-RES ovarian 90.7%

COc1ccc(C(=O)/C=C/c2c(C(F)(F)F)nc3ccccn23)cc1OC
inactive: OVCAR-8 ovarian 10.9% | SK-OV-3 ovarian 17.3% | IGROV1 ovarian 17.3%
active: SR leukemia -9.91% | RPMI-8226 leukemia 6.41% | OVCAR-5 ovarian 9.01% | OVCAR-4 ovarian 5.92% | OVCAR-3 ovarian -51.3% | HS 578T breast 4.59% | NCI/ADR-RES ovarian -22.7%

C1CCC([PH+](C2CCCCC2)C2CCCCC2[PH+](C2CCCCC2)C2CCCCC2)CC1.[Au].[CH-]1CCCCC1C1CCCC[N-]1 (stereo not given)
active: SR leukemia -3.06% | RPMI-8226 leukemia -15.6% | OVCAR-8 ovarian -6.1% | OVCAR-5 ovarian -69.3% | OVCAR-4 ovarian -5.17% | SK-OV-3 ovarian -65.8% | IGROV1 ovarian -38.6% | OVCAR-3 ovarian -92.2% | HS 578T breast -5.47% | NCI/ADR-RES ovarian 9.87%

CCn1cc(C(=O)O)c(=O)c2cc(F)c(N3CCN(CC(=O)Nc4ccc(S(=O)(=O)Nc5nccc(C)n5)cc4)C(C)C3)c(F)c21 (stereo not given)
inactive: SR leukemia 103% | RPMI-8226 leukemia 109% | OVCAR-8 ovarian 105% | OVCAR-5 ovarian 98.5% | OVCAR-4 ovarian 104% | SK-OV-3 ovarian 113% | IGROV1 ovarian 99.7% | OVCAR-3 ovarian 113% | HS 578T breast 99.6% | NCI/ADR-RES ovarian 107%

CCN(CC)S(=O)(=O)c1ccc(S(=O)(=O)N2CCC[C@@H](C(=O)N3CCN(c4nc(C(C)C)no4)CC3)C2)cc1
inactive: SR leukemia 31.6% | RPMI-8226 leukemia 54.8% | OVCAR-8 ovarian 61.3% | OVCAR-5 ovarian 102% | OVCAR-4 ovarian 30.8% | SK-OV-3 ovarian 87.3% | IGROV1 ovarian 86.2% | OVCAR-3 ovarian 75.6% | HS 578T breast 82.8% | NCI/ADR-RES ovarian 58.9%

CSc1nc(N)c(NS(=O)(=O)c2ccc(C(C)=O)cc2)c(=O)[nH]1
inactive: SR leukemia 119% | RPMI-8226 leukemia 110% | OVCAR-8 ovarian 107% | OVCAR-5 ovarian 104% | OVCAR-4 ovarian 117% | SK-OV-3 ovarian 117% | IGROV1 ovarian 106% | OVCAR-3 ovarian 105% | HS 578T breast 105% | NCI/ADR-RES ovarian 96.8%

C=CCn1c(SCC(=O)Nc2ccc(C(=O)/C=C/c3ccc(Cl)cc3)cc2)nnc1-c1ccc(Br)cc1
active: RPMI-8226 leukemia -28.1%
inactive: SR leukemia 70.7% | OVCAR-8 ovarian 57.6% | OVCAR-5 ovarian 98% | OVCAR-4 ovarian 57.6% | SK-OV-3 ovarian 138% | IGROV1 ovarian 87.2% | OVCAR-3 ovarian 85.5% | HS 578T breast 71.9% | NCI/ADR-RES ovarian 74.7%

O=C1c2c(c3c4ccccc4[nH]c3c3ccc4ccccc4c23)C(=O)N1CCN1CCOCC1
active: RPMI-8226 leukemia 7.91%
inactive: SR leukemia 13.1% | OVCAR-8 ovarian 31.5% | OVCAR-5 ovarian 71.7% | OVCAR-4 ovarian 57.7% | SK-OV-3 ovarian 81.2% | IGROV1 ovarian 30% | OVCAR-3 ovarian 44.1% | HS 578T breast 62.5% | NCI/ADR-RES ovarian 21.1%

Cc1cc(N2CCCCC2)cc(C)c1-c1csc(NC(=O)c2ccncc2)n1
inactive: SR leukemia 37.7% | RPMI-8226 leukemia 37.5% | OVCAR-8 ovarian 51.2% | OVCAR-5 ovarian 92.6% | OVCAR-4 ovarian 24.2% | SK-OV-3 ovarian 62.6% | IGROV1 ovarian 64.4% | OVCAR-3 ovarian 50.5% | HS 578T breast 75.2% | NCI/ADR-RES ovarian 56.4%

N#CC1=C(c2ccccc2)Nc2c(c(-c3ccc(Cl)cc3)nn2-c2ccccc2)C12C(=O)Nc1ccc(Cl)cc12 (stereo not given)
inactive: SR leukemia 53.9% | RPMI-8226 leukemia 47.4% | OVCAR-8 ovarian 84% | OVCAR-5 ovarian 82.6% | OVCAR-4 ovarian 87.8% | SK-OV-3 ovarian 90.8% | IGROV1 ovarian 57.1% | OVCAR-3 ovarian 88.1% | HS 578T breast 62.2% | NCI/ADR-RES ovarian 87.8%

N#Cc1nc(-c2ccc(F)cc2)oc1S(=O)(=O)N1CCCCC1
inactive: RPMI-8226 leukemia 49.4% | OVCAR-8 ovarian 58.3% | OVCAR-5 ovarian 95.9% | OVCAR-4 ovarian 57.4% | SK-OV-3 ovarian 104% | IGROV1 ovarian 59.6% | HS 578T breast 95.6% | NCI/ADR-RES ovarian 97.7%
active: SR leukemia 1.55% | OVCAR-3 ovarian -54.5%

O=C(NCCNc1nccc(Nc2ccc(S(=O)(=O)Nc3ccccn3)cc2)n1)c1cccc([N+](=O)[O-])c1
inactive: SR leukemia 84.7% | RPMI-8226 leukemia 96.1% | OVCAR-8 ovarian 104% | OVCAR-5 ovarian 93% | OVCAR-4 ovarian 89.9% | SK-OV-3 ovarian 100% | IGROV1 ovarian 106% | OVCAR-3 ovarian 108% | HS 578T breast 108% | NCI/ADR-RES ovarian 104%

C=CC[Se]C(=O)Cc1c(C)n(C(=O)c2ccc(Cl)cc2)c2ccc(OC)cc12
active: SR leukemia 2.02% | RPMI-8226 leukemia -25.8% | OVCAR-8 ovarian -38.1% | OVCAR-5 ovarian -44.7% | OVCAR-4 ovarian -50.7% | SK-OV-3 ovarian -83% | IGROV1 ovarian 2.4% | OVCAR-3 ovarian -40.6% | HS 578T breast -12.7% | NCI/ADR-RES ovarian -7.75%

N#CC1=C(N)Oc2c(ccc3ccccc23)C1c1ccccc1 (stereo not given)
inactive: SR leukemia 15.2% | OVCAR-5 ovarian 33.8% | OVCAR-4 ovarian 50.3% | SK-OV-3 ovarian 12.7% | IGROV1 ovarian 27.2% | HS 578T breast 28.8%
active: RPMI-8226 leukemia 8.06% | OVCAR-8 ovarian 7.27% | OVCAR-3 ovarian -2.34% | NCI/ADR-RES ovarian 2.65%

CCN(CC)CCn1c2ccc(O)cc2c2sc3cc(O)ccc3c(=O)c21
active: SR leukemia 5.78%
inactive: RPMI-8226 leukemia 28.3% | OVCAR-8 ovarian 31.4% | OVCAR-5 ovarian 54% | OVCAR-4 ovarian 46.6% | SK-OV-3 ovarian 48.7% | IGROV1 ovarian 15.4% | OVCAR-3 ovarian 41% | HS 578T breast 64.5% | NCI/ADR-RES ovarian 61.1%

CCNCCNc1cc(-c2ccc(C(F)(F)F)cc2)c(C#N)c2nc3ccccc3n12
active: SR leukemia -47.6% | RPMI-8226 leukemia -38.8% | OVCAR-8 ovarian -47.2% | OVCAR-5 ovarian -61.9% | OVCAR-4 ovarian -61.8% | SK-OV-3 ovarian -94.1% | IGROV1 ovarian -78.5% | OVCAR-3 ovarian -88.3% | HS 578T breast -46.3% | NCI/ADR-RES ovarian -49.7%

C#CCOC(=O)/C=C/c1cn(-c2ccccc2)nc1-c1ccc(OC)cc1
inactive: SR leukemia 83.2% | RPMI-8226 leukemia 105% | OVCAR-8 ovarian 78.5% | OVCAR-5 ovarian 91% | OVCAR-4 ovarian 90.7% | SK-OV-3 ovarian 89.3% | IGROV1 ovarian 74% | OVCAR-3 ovarian 103% | HS 578T breast 76.9% | NCI/ADR-RES ovarian 98.4%

O=C1NC2(Nc3ccccc31)C(=O)Nc1c(Cl)cc(Cl)cc12 (stereo not given)
inactive: SR leukemia 93.2% | RPMI-8226 leukemia 105% | OVCAR-8 ovarian 102% | OVCAR-5 ovarian 115% | OVCAR-4 ovarian 98.9% | SK-OV-3 ovarian 107% | IGROV1 ovarian 91.5% | OVCAR-3 ovarian 118% | HS 578T breast 100% | NCI/ADR-RES ovarian 108%

COC(=O)[C@]1(C)CCC[C@]2(C)[C@H]3C[C@H]4C(C(C)C)=C[C@]3(CC[C@H]21)[C@@H]1C(=O)CC[C@H](OCCC#N)[C@@H]14
inactive: SR leukemia 58.9% | RPMI-8226 leukemia 68% | OVCAR-8 ovarian 99.2% | OVCAR-5 ovarian 129% | OVCAR-4 ovarian 77.3% | SK-OV-3 ovarian 109% | IGROV1 ovarian 67.3% | OVCAR-3 ovarian 81.5% | HS 578T breast 79.9% | NCI/ADR-RES ovarian 77.8%

Cc1ccc2c(n1)C(=O)C(Br)=C(C1CCCC1)C2=O
inactive: SR leukemia 31.1% | RPMI-8226 leukemia 55.9% | OVCAR-8 ovarian 96% | OVCAR-5 ovarian 106% | OVCAR-4 ovarian 112% | SK-OV-3 ovarian 88.7% | IGROV1 ovarian 96% | OVCAR-3 ovarian 82.9% | HS 578T breast 93.1% | NCI/ADR-RES ovarian 97.1%

O=C1C(Cl)=C(Nc2ccc(S(=O)(=O)N3CCOCC3)cc2)C(=O)c2ccccc21
active: SR leukemia -3.16%
inactive: RPMI-8226 leukemia 21.2% | OVCAR-8 ovarian 70% | OVCAR-5 ovarian 38.1% | OVCAR-4 ovarian 86% | SK-OV-3 ovarian 81.3% | IGROV1 ovarian 62.5% | OVCAR-3 ovarian 72.8% | HS 578T breast 79.2% | NCI/ADR-RES ovarian 90%

COc1cccc(CNc2ccc3ncnc(Nc4ccc(F)c(Cl)c4)c3c2)c1
inactive: SR leukemia 50.5% | RPMI-8226 leukemia 68.3% | OVCAR-8 ovarian 59.3% | OVCAR-5 ovarian 72.2% | OVCAR-4 ovarian 60.6% | SK-OV-3 ovarian 42.6% | IGROV1 ovarian 36.8% | OVCAR-3 ovarian 53.8% | HS 578T breast 87.4% | NCI/ADR-RES ovarian 54.7%

— PubChem BioAssay (NCI)
